Experiment [1] in a line: Viability qHTS for spleen associated tyrosine kinase inhibitor (SYKi) naive MV4-11 cells (AID 1963823). Note: nearly all actives have a fitted effect of over 40% in size. The essentials: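 Viability of MV4-11 AML cells lacking prior SYK inhibitor exposure is scored by CellTiter-Glo luminescence following 72 hr compound incubation at 37 C, 5% CO2, seeded at 500 cells per well.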
In general terms: Quantitative high-throughput screening tests each substance at several concentrations.

A short description of experiment [2]: Viability qHTS for spleen associated tyrosine kinase inhibitor (SYKi) drug resistant MV4-11 cells (AID 1963824). Note: nearly all actives have a fitted effect of over 35% in size. The essentials:
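SYK-inhibitor-resistant MV4-11 AML cells were seeded at 500 per well onto compound and cultured 72 hours (37 °C, 5% CO2). CellTiter-Glo was then added, and after 10 min at room temperature, luminescence gave viability.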

Results filed as inconclusive are left out. Values without a mark were called inactive. The source made the active and inactive calls. Calls come from the whole dose curve; as a rule, active = well fitted cell-killing curve with a large enough effect; inconclusive = small, poorly fitted or top-dose-only effect, or effect the other way; inactive = no such curve, though single readings can be large or run the other way.

This note sets out measurements from PubChem BioAssay (NCATS).
Potency is the fitted concentration of half-maximal effect.

Regarding `CN[C@H]1CCN(C(=O)c2ccc(Nc3ncc(F)c(-c4cnc(C)n4C(C)C)n3)cc2)C1`, the results for the Potency in experiment [1] and in experiment [2] were 0.058 µM (active) and 0.0517 µM (active), respectively.
The matching figures for `OC[C@H]1O[C@@H](O[C@@H]2OC=C[C@H]3[C@H](O)[C@@H]4O[C@]4(CO)[C@@H]23)[C@H](O)[C@@H](O)[C@@H]1O`: “inactive” and “inactive”.
`C=C1CCC2(OC1)OC1CC3C4CC=C5CC(O)CC(O[C@@H]6OC[C@@H](O)[C@H](O)[C@H]6O)C5(C)C4CCC3(C)C1(O)C2C` (stereo not given in full): the Potency entry in experiment [1] and in experiment [2] was “inactive” in each case.
With `CCC(C)C(=O)O[C@@H]1[C@@H](O)[C@@H](O[C@H]2O[C@H](CO)[C@@H](O)[C@H](O)[C@H]2O)O[C@H](CO)[C@H]1O` (stereo not given in full), the Potency result in experiment [1] and in experiment [2] was “inactive” throughout.
Regarding `CC1=CC(=O)CC(C)(C)C1/C=C/C(C)OC1OC(COC2OCC(O)C(O)C2O)C(O)C(O)C1O` (stereo not given), the Potency entry in experiment [1] and in experiment [2] was “inactive” throughout.
Regarding `C[C@@H]1O[C@@H](O[C@H]2[C@H](OC(=O)[C@]34CCC(C)(C)C[C@H]3C3=CCC5[C@@]6(C)C[C@@H](O)[C@@H](O)[C@@](C)(CO)C6[C@H](O)C[C@@]5(C)[C@]3(C)CC4)OC[C@H](O)[C@@H]2O)[C@H](O)[C@H](O)[C@H]1O[C@@H]1OC[C@@H](O)[C@H](O[C@H]2O[C@H](C)[C@@H](O)[C@H](O)[C@@H]2O)[C@H]1O` (stereo not given in full), in experiment [1], the viability (% of control) was 80.2% [at 9.25 µM]. For the same molecule, the viability, % of control in experiment [2] is 77.9% [at 9.25 µM].
Turning to `C/C=C/C=C/C=C/C(=O)N(C)C(C(=O)NC(C)C(=O)N1CCCC1C(N)=O)C(C)C` (stereo not given), the Potency entry in experiment [1] and in experiment [2] was “inactive” throughout.
Consider `CC(=O)OC[C@]12[C@@H](OC(=O)c3ccoc3)C[C@@H]3[C@@H](OC(C)=O)[C@]1(OC3(C)C)[C@@](C)(O)C[C@H](OC(=O)c1ccoc1)[C@@H]2OC(=O)c1ccoc1`, for which the Potency entry in experiment [1] and in experiment [2] was “inactive” each time.
As for `COC(=O)C(C)C1CCC2(C)C(=O)C=CC(C)(O)C2C1O` (stereo not given), the Potency result in experiment [1] and in experiment [2] was “inactive” in each case.
With `C=C1C(=O)O[C@@H]2C3C(=C(C)[C@@H](O)[C@@H](OC(=O)/C(=C/C)COC(C)=O)[C@@H]12)C(=O)[C@H]1O[C@@]31C` (stereo not given in full), the Potency is 2.82 µM (active) in experiment [1] and 3.55 µM (active) in experiment [2].
Turning to `CC1=CC2=C(C)C(=O)[C@](C)(O)[C@H](O)C2=CO1`, the Potency entry in experiment [1] and in experiment [2] was “inactive” in each case.
For `COc1ccc(/C=C/C(=O)O[C@@H]2[C@@H](O)[C@@H](O)[C@H](O[C@@H]3C=C(CO)[C@H]4[C@H](O[C@@H]5O[C@H](CO)[C@@H](O)[C@H](O)[C@H]5O)OC=C[C@H]43)O[C@H]2C)cc1O`, the Potency result in experiment [1] and in experiment [2] was “inactive” in each case.
Regarding `C=C1C(=O)O[C@@H]2C[C@H](C)[C@@H]3CC(=O)[C@H](O)[C@@]3(C)C[C@H]12`, the results for the Potency in experiment [1] and in experiment [2] were 9.2 µM (active) and 11.6 µM (active), respectively.
The matching figures for `O=C1NC(=O)c2cc(Nc3ccc(F)cc3)c(Nc3ccc(F)cc3)cc21`: 2.91 µM (active) and 1.03 µM (active).
For `CCC(C)/C=C(C)/C=C/C1=CC2=C(Cl)C(=O)C(C)(OC(C)=O)C(=O)C2(O)C(OC)O1` (stereo not given), the results for the Potency in experiment [1] and in experiment [2] were 11.2 µM (active) and 7.96 µM (active), respectively.
The corresponding values for `COc1cc(/C=C/C(=O)OC(C)(C)C(OC2OC(CO)C(O)C(O)C2O)C(=O)OCc2ccc(OC3OC(CO)C(O)C(O)C3O)cc2)ccc1O` (stereo not given) are “inactive” and “inactive”.
The corresponding values for `OC[C@H]1O[C@@H](OC[C@H]2O[C@@H](OCc3ccccc3)[C@H](O)[C@@H](O)[C@@H]2O)[C@H](O)[C@@H](O)[C@@H]1O` are “inactive” and “inactive”.
Take `C=C(C(=O)O)C1CCC(C)C2CCC(=O)OC2(C)C1` (stereo not given): in experiment [1], the Potency entry was “inactive”. Also, the Potency in experiment [2] is 20.6 µM (active).
The matching figures for `O=C(Nc1ccccc1)N1CCN(c2nc(-c3ccccc3)ns2)CC1`: 14.6 µM (active) and 16.4 µM (active).
The corresponding values for `C=CC1(C)C=C2C(=O)CC3C(C)(C)CCCC3(C(=O)O)C2(O)CC1` (stereo not given) are “inactive” and “inactive”.
The matching figures for `Oc1cccc(Nc2ncnc3sc4c(c23)CCCC4)c1`: 4.11 µM (active) and 5.8 µM (active).
In the case of `C/C=C/c1ccc(O[C@@H]2O[C@H](CO)[C@@H](O)[C@H](O)[C@H]2O)c(OC)c1`, the Potency entry in experiment [1] and in experiment [2] was “inactive” each time.
As for `COc1ccc(C2=NC(c3ccc(Cl)cc3)C(c3ccc(Cl)cc3)N2C(=O)N2CCNC(=O)C2)c(OC(C)C)c1` (stereo not given), the Potency was 16.4 µM (active) in experiment [1] and 18.4 µM (active) in experiment [2].
The corresponding values for `CC(C)(O)C1CCC2(C)C3C(O)C4C(C13)C42CO` (stereo not given) are “inactive” and “inactive”.
For `CC(C)[C@H]1CC[C@@]2(O)COC(=O)[C@H]2[C@@H]1/C=C(\CO)C(=O)O`, the Potency result in experiment [1] and in experiment [2] was “inactive” in each case.
